Experiment [1] can be described thus: antimalarial activity against Dd2 strain (AID 2302;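 active means growth inhibition above 50% at the single 2 µM test dose, taken to imply half-maximal potency below 2 µM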;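 further: 0% = DMSO untreated growth and 100% = chloroquine plus artemisinin killed control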). The note with it: P. falciparum Dd2 in RBCs, LDH growth readout, 72 h; at 2 µM; stronger effect = higher value.
A short description of experiment [2]: HepG2 cytotoxicity, primary screen, cytotoxicity control for P. falciparum antimalarial project, cell-based, ATP luminescence (AID 2303;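 active means inhibition above 50%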;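 further: 0% = DMSO wells and 100% = digitonin-killed cells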). The note with it: HepG2 viability, 24-48 h, at 10 µM, stronger effect = higher value.
Experiment [3] concerns the target L-lactate dehydrogenase (Plasmodium falciparum (isolate CDC / Honduras)) (UniProt Q27743). The experiment in a line: PfLDH activity inhibition – cell lysate, 3D7 strain, counter-screen for P. falciparum growth inhibition project (AID 2304).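 Further: 0% = vehicle and 100% = reference inhibitor.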 The note with it: P. falciparum 3D7 crude extract, LDH APAD/NBT absorbance; at 2 µM; stronger effect = higher value.
A short description of experiment [4]: inhibition of 3D7 malaria parasite growth – strain 3D7 (AID 2306).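 Further: 0% = DMSO wells and 100% = chloroquine plus artemisinin control wells.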 The note with it: P. falciparum 3D7 erythrocytic growth, LDH absorbance, 72 h; at 2 µM; stronger effect = higher value.
Experiment [5] deals with Calcium-dependent protein kinase 1 (Plasmodium falciparum (isolate 3D7)) (UniProt P62344). The experiment is described as follows: PfCDPK1 kinase inhibitors, biochemical, TCAMS library (AID 1159585; cut-off not given, nearly all actives have IC50 up to about 0.98 µM;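 further: inhibitors leave more ATP so luminescence rises with inhibition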). The note with it: recombinant PfCDPK1, Kinase-Glo ATP depletion luminescence.
For experiment [6], the target named is Plasmodium falciparum protein kinase 6 (PK6, PF3D7_1337100) (UniProt Q8IDW1). The experiment in a line: PfPK6 kinase inhibitors, biochemical, TCAMS library (AID 1159586). The note with it: recombinant PfPK6, Kinase-Glo ATP depletion luminescence.
The target in experiment [7] is Protein kinase 7 (PK7), Plasmodium falciparum 3D7 (PF3D7_0213400) (UniProt Q7YTF7). The experiment is described as follows: inhibition of Plasmodium PK7 catalytic activity – biochemical, TCAMS antimalarial set, Kinase-Glo luminescence (AID 1159587). The note with it: recombinant PfPK7, Kinase-Glo ATP depletion luminescence.
The target in experiment [8] is Calcium-dependent protein kinase 4 (Plasmodium falciparum (isolate 3D7)) (UniProt Q8IBS5). The experiment in a line: PfCDPK4 kinase inhibitors, biochemical, TCAMS library (AID 1159588; cut-off not given, nearly all actives have IC50 up to about 0.91 µM). The note with it: recombinant PfCDPK4, Kinase-Glo ATP depletion luminescence.

Structures are written as SMILES. A number with no mark means an inactive call. For part of these data: Entries with a potency or affinity are not part of this list. Activity calls are given as the source filed them. Unless noted, how the calls were made is not given here.

Results on 18 molecules are retold here after PubChem BioAssay.

Sequence of Protein kinase 7 (PK7), Plasmodium falciparum 3D7 (PF3D7_0213400) (Q7YTF7 1-343): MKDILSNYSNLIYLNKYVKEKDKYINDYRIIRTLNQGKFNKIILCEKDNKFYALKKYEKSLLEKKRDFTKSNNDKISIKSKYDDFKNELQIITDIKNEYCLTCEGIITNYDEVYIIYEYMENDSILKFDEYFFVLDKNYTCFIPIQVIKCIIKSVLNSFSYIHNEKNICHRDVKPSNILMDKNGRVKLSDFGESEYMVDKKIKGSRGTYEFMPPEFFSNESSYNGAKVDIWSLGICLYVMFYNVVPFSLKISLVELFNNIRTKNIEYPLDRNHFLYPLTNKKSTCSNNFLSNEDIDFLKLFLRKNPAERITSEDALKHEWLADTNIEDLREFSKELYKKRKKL
Sequence of Plasmodium falciparum protein kinase 6 (PK6, PF3D7_1337100) (Q8IDW1 1-305): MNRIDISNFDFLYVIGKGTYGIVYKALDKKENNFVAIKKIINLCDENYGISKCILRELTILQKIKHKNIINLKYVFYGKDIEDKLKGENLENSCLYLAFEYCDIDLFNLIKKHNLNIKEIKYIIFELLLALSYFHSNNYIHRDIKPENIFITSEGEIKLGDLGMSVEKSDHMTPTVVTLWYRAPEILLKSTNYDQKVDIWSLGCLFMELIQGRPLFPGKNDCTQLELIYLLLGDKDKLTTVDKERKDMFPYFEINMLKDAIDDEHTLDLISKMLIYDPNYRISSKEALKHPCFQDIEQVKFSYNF
Sequence of Calcium-dependent protein kinase 1 (Plasmodium falciparum (isolate 3D7)) (P62344 whole entry, looked up): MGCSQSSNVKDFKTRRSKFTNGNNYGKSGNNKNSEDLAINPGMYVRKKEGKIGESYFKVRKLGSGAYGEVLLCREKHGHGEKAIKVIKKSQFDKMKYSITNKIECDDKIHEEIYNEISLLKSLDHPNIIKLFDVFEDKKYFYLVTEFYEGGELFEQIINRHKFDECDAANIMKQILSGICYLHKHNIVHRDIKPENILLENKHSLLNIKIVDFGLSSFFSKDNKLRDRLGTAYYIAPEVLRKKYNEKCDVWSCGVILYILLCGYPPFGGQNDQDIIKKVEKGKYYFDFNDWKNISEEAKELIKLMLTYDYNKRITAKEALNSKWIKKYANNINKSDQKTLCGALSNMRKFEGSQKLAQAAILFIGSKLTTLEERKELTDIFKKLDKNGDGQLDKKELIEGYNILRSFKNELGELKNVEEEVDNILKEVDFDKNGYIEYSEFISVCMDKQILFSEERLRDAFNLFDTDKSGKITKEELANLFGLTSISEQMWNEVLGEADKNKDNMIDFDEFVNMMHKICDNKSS
Sequence of Calcium-dependent protein kinase 4 (Plasmodium falciparum (isolate 3D7)) (Q8IBS5 whole entry, looked up): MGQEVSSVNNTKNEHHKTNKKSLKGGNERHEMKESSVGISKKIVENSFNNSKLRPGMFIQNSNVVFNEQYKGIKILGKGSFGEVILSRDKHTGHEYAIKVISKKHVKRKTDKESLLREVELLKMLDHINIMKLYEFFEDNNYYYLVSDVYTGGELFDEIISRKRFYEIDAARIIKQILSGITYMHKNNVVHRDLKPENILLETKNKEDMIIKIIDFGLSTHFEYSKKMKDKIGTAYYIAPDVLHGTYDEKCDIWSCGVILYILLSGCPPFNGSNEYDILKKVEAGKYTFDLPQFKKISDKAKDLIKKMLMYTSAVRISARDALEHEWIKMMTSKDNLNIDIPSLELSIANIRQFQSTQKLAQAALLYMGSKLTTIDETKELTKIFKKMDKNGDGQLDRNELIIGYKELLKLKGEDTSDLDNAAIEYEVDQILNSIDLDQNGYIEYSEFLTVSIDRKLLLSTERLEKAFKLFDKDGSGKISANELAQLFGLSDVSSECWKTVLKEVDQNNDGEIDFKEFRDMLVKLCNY
Sequence of L-lactate dehydrogenase (Plasmodium falciparum (isolate CDC / Honduras)) (Q27743 whole entry, looked up): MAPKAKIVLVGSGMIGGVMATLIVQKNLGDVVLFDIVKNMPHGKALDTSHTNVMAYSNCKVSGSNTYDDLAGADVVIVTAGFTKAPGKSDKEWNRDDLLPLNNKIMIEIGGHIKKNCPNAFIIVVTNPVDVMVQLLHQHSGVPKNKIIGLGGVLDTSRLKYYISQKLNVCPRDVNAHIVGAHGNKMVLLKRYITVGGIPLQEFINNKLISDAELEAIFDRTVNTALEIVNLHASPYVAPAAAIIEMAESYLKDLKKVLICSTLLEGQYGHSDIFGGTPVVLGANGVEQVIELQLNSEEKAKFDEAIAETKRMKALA

For the molecule `CCNc1cc(C)nc(Nc2ccc(NC(=O)c3ccccc3Cl)cc2)n1`, the growth inhibition was 52% (active) in experiment [1] and 100% (active) in experiment [4]. The inhibition is 48% in experiment [2] and -2% in experiment [3]. Also, the result in experiment [5], in experiment [6], in experiment [7] and in experiment [8] was inactive.
With `N#Cc1ccc2c(c1)CCN(CCC1CCC(NC(=O)/C=C/c3cccc4ccccc34)CC1)CC2` (centres undefined), the growth inhibition in experiment [1] is 12%; in experiment [4], 96% (active). Further, the inhibition is 16% in experiment [2] and -6% in experiment [3]. The outcome in experiment [5], in experiment [6], in experiment [7] and in experiment [8] was inactive.
Turning to `O=S(=O)(NCCN1CCCC1)c1ccc(-c2ccc(CNCc3ccccc3)cc2)cc1F`, the growth inhibition was 39% in experiment [1] and 83% (active) in experiment [4]. The inhibition in experiment [2] is 35%; in experiment [3], 4%. The outcome in experiment [5], in experiment [6], in experiment [7] and in experiment [8] was inactive.
For the molecule `CNC(=O)C1Cc2c([nH]c3cc(Cl)ccc23)C2(CCN(CCc3ccccc3)CC2)N1` (centres undefined), the values for the growth inhibition in experiment [1] and in experiment [4] were 3% and 91% (active), respectively. Also, the figures for the inhibition in experiment [2] and in experiment [3] were 14% and 4%, respectively. Also, the outcome in experiment [5], in experiment [6], in experiment [7] and in experiment [8] was inactive.
Turning to `c1ccc2[nH]c(-c3ccc(-c4ccc(CN5CCCCC5)cc4)s3)nc2c1`, the values for the growth inhibition in experiment [1] and in experiment [4] were 69% (active) and 102% (active), respectively. Moreover, the inhibition in experiment [2] is 41%; in experiment [3], 2%. For the same molecule, the result in experiment [5], in experiment [6], in experiment [7] and in experiment [8] was inactive.
As for `COc1cc2nc(N3CCC(NC(=O)c4cccc(N(C)C)c4)CC3)nc(N)c2cc1OC`, the growth inhibition in experiment [1] was 0%; in experiment [4], 98% (active). In addition, the inhibition is 6% in experiment [2] and 1% in experiment [3]. For the same molecule, the outcome in experiment [5], in experiment [6], in experiment [7] and in experiment [8] was inactive.
As to `Cc1cc(-c2ccc(CNCCc3cccs3)cc2)ccc1S(=O)(=O)NCc1ccccc1`, the growth inhibition is -2% in experiment [1] and 94% (active) in experiment [4]. Besides, the inhibition was 28% in experiment [2] and 3% in experiment [3]. Moreover, the result in experiment [5], in experiment [6], in experiment [7] and in experiment [8] was inactive.
As for `Cc1[nH]c(C)c(-c2ccc(-c3ccc(F)cc3)cc2)c(=O)c1Br`, the growth inhibition in experiment [1] was 52% (active); in experiment [4], 94% (active). In addition, the inhibition is 12% in experiment [2] and 2% in experiment [3]. The outcome in experiment [5], in experiment [6], in experiment [7] and in experiment [8] was inactive.
Turning to `COc1ccc2ccc(F)c(CCN3CCC(NCc4cc5c(cn4)OCCO5)CC3)c2n1`, the growth inhibition in experiment [1] was 36%; in experiment [4] it was 96% (active). Moreover, the results for the inhibition in experiment [2] and in experiment [3] were 15% and 3%, respectively. Also, the outcome in experiment [5], in experiment [6], in experiment [7] and in experiment [8] was inactive.
In the case of `O=C(Nc1ccc(Cn2ncc(N3CCCNCC3)c(Cl)c2=O)cc1)Nc1ccc(C(F)(F)F)cc1`, the growth inhibition is 58% (active) in experiment [1] and 90% (active) in experiment [4]. Moreover, the values for the inhibition in experiment [2] and in experiment [3] were 12% and 4%, respectively. Besides, the outcome in experiment [5], in experiment [6], in experiment [7] and in experiment [8] was inactive.
As to `CC(=O)c1cccc(NC(=O)c2ccc(Cl)c(S(=O)(=O)N3CCc4ccccc43)c2)c1`, the growth inhibition in experiment [1] is 11%; in experiment [4] it was 93% (active). The inhibition in experiment [2] is 13%; in experiment [3], 0%. The result in experiment [5], in experiment [6], in experiment [7] and in experiment [8] was inactive.
On to `COc1cc(C2Nc3ccc4ccccc4c3C3=C2C(=O)CC(C)(C)C3)ccc1Oc1ccc([N+](=O)[O-])cc1C#N` (centres undefined), for which the growth inhibition is 94% (active) in experiment [1] and 99% (active) in experiment [4]. In addition, the inhibition in experiment [2] is 8%; in experiment [3] it was -1%. Also, the outcome in experiment [5], in experiment [6], in experiment [7] and in experiment [8] was inactive.
With `CCc1cn(C)c2c(N3CCCC3=O)cc(C(=O)N[C@@H](Cc3ccccc3)[C@H](O)CNC3CCCCC3)cc12`, the growth inhibition in experiment [1] was 98% (active); in experiment [4], 97% (active). For the same molecule, the inhibition in experiment [2] was 8%; in experiment [3], -1%. For the same molecule, the outcome in experiment [5], in experiment [6], in experiment [7] and in experiment [8] was inactive.
With `CCN(CC)C(=O)c1cnc(-c2ccccc2)nc1Oc1cccc(Cl)c1`, the growth inhibition was 40% in experiment [1] and 92% (active) in experiment [4]. Besides, the inhibition in experiment [2] was -7%; in experiment [3], -3%. The result in experiment [5], in experiment [6], in experiment [7] and in experiment [8] was inactive.
With `Cc1cccc2[nH]c(-c3cccc(-c4ccc(NC(=O)C(C)CN5CCOCC5)cc4)c3)nc12` (centres undefined), the values for the growth inhibition in experiment [1] and in experiment [4] were 30% and 93% (active), respectively. The inhibition in experiment [2] was 7%; in experiment [3] it was 2%. In addition, the result in experiment [5], in experiment [6], in experiment [7] and in experiment [8] was inactive.
For the molecule `CC[C@H]1CN(Cc2cccc(O)c2)CC[C@H]1CCCc1ccnc2ccc(O)cc12`, the growth inhibition in experiment [1] is 98% (active); in experiment [4] it was 103% (active). The inhibition in experiment [2] is 14%; in experiment [3] it was 4%. For the same molecule, the outcome in experiment [5], in experiment [6], in experiment [7] and in experiment [8] was inactive.
Regarding `CC(C)CNCc1cccc(-c2cccc(CN(CCCN3CCN(C)CC3)C(=O)CCC3CCCC3)c2)c1`, the growth inhibition was 96% (active) in experiment [1] and 100% (active) in experiment [4]. Further, the inhibition in experiment [2] was 45%; in experiment [3] it was -7%. In addition, the result in experiment [5], in experiment [6], in experiment [7] and in experiment [8] was inactive.
With `CC(NC(=O)c1ccc(O)c(-c2ccc(Cl)c(Cl)c2)c1)C(=O)NCCN1CCOCC1` (centres undefined), the growth inhibition in experiment [1] is 7%; in experiment [4], 87% (active). In addition, the inhibition in experiment [2] is 2%; in experiment [3], -3%. Moreover, the result in experiment [5], in experiment [6], in experiment [7] and in experiment [8] was inactive.
